Measured values taken from the supplement of paper PMC10681739.

What was measured:
ETS1 [1] = target: T1, ETS1 (UniProt P14921); assay: ETS1 binding intensity (PBM fluorescence), ETS1 alone (arbitrary fluorescence units); higher = stronger binding; conditions: ETS1 concentration 1 nM; RUNX1 concentration 0 nM
T1 sequence: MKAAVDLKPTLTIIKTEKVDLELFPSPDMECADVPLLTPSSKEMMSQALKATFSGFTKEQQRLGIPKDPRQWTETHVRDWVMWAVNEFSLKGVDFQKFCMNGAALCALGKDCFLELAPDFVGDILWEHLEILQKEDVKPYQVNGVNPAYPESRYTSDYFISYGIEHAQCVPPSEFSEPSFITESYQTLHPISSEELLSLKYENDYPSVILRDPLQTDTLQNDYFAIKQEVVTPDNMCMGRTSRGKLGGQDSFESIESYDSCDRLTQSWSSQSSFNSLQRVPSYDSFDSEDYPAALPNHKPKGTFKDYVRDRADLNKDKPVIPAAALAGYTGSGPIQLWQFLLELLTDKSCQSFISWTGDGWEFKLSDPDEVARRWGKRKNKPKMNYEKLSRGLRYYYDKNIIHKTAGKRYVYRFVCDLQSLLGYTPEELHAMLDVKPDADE

RUNX1 [2] = target: RUNX1 (UniProt Q01196); assay: RUNX1 binding intensity (PBM fluorescence), RUNX1 alone (arbitrary fluorescence units); higher = stronger binding; conditions: RUNX1 concentration 2 nM; ETS1 concentration 0 nM
Sequence of RUNX1 (Q01196 whole entry): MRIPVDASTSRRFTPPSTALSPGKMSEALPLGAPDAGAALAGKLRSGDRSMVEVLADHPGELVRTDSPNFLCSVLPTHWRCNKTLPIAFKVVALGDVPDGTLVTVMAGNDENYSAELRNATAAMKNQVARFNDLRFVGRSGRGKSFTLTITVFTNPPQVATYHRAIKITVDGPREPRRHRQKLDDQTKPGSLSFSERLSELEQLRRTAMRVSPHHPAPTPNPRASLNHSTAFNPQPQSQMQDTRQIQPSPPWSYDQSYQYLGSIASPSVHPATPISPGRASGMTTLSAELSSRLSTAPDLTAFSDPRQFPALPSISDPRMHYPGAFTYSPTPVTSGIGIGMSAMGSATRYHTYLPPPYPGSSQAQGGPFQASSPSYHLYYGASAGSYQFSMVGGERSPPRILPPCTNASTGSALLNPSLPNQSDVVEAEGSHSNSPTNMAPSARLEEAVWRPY
Method: (§1)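 Cooperative gcPBM on 36-bp genomic probes with neighbouring ETS1 and RUNX1 sites. Recombinant human RUNX1 (2 nM) was incubated alone or with ETS1 (25 nM) and detected with anti-RUNX1 antibody plus Alexa488 secondary. Values are medians over 4 replicate spots; the RUNX1+ETS1 data were normalised to the RUNX1-only data. The probes sit in constant array flanks that are not printed.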

ETS1 [3] = target: T1, ETS1; assay: ETS1 binding intensity (PBM fluorescence) in presence of RUNX1, normalised to ETS1-only experiment (arbitrary fluorescence units); higher = stronger binding; conditions: ETS1 concentration 1 nM; RUNX1 concentration 25 nM
RUNX1 [4] = target: RUNX1 (UniProt Q01196); assay: RUNX1 binding intensity (PBM fluorescence) in presence of ETS1, normalised to RUNX1-only experiment (arbitrary fluorescence units); higher = stronger binding; conditions: RUNX1 concentration 2 nM; ETS1 concentration 25 nM
Method: as §1
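For RUNX1 binding intensity (PBM fluorescence) in presence of ETS1, normalised to RUNX1-only experiment in this document: Full-length recombinant human ETS1 or RUNX1 bound to double-stranded 36-bp genomic probes on microarrays, detected by protein-specific primary antibody and Alexa488 secondary, spot fluorescence as median of four replicate spots.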
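For RUNX1 binding intensity (PBM fluorescence), RUNX1 alone in this document: Full-length recombinant human RUNX1 bound to double-stranded 36-bp genomic probes on a high-density microarray, scored as Alexa488 fluorescence per spot via anti-RUNX1 antibody, median of four replicate spots.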

Sequence	ETS1 binding intensity (ETS1 [1])	RUNX1 binding intensity (RUNX1 [2])	ETS1 binding intensity (ETS1 [3])	RUNX1 binding intensity (RUNX1 [4])
GGAGCGCGCCGGAAACGCGCGGCTGCGGCCCGGGAG	4280	722	4330	1320
GAGAAAAGAGACTGAGGATGTGGTTTGGGGTGTGGG	661	844	6260	1050
GACGGCCCCAGCGGAAGTGGTTGCCTTGGTTTGCGC	9920	734	10300	2190
TCGCCCGCCGCTTCCTGTCGCGGCGCCGCAGAGGCC	1740	821	1890	3000
CGCCGCTCAACTTCCGGCAACCACAGCTCTCTCTGA	1830	1070	3870	3150
AGGCAAACAGGATGTTCCTCTCCCACATGCAGACTT	4200	806	3770	1300
TGGCAGCGGGTGCGGAAACCACAGGCCTCCAGGCTT	701	1480	1520	2470
TTACAATCATTTCCTCTCTGTGGTTTGGTGACAAAT	722	1620	2000	3180
TGGTTTCTCACTGGCGGATGTGGGTGGGTCGCCTCC	4130	723	6390	1100
CCAACGAGCACTTCCGCTTCCCGCAGCTCCAGCGGC	2400	914	4270	2650
TTATTTCCGGTGTTGATCTTTTTAGTGGTACCAGGC	3400	1070	3640	2990
GCCCCGGAAGCTCCTTAAGGAGGACCGTGTGGGTTT	605	746	718	944
GCCACATATTTCCTGTGACAACCCTGTGGTGTGGCT	641	848	723	1640
ACCCTGAAATTACCCGGATGTGGTCCCCGCGCGCGC	6470	898	8100	1930
TGTGGAGACAGGAAGCACTAACCTCAAACCTCTTTC	2730	908	8830	1770
CCCGGAAACTCAACTGCCCACTGCTGCGGCCGCCAT	599	1070	708	1090
CTCCGATTGAGAACAGGAAGCCACAGGCCAATACAA	2660	831	3260	931
CTTCAGCCGCCACTTCCCCGCCCCCGCAGCCCGACA	936	1290	925	1290
CCATATCTGGCTTCCTAAGGAGGAACCACAAACCGT	375	1040	828	1080

Sequence	ETS1 binding intensity (ETS1 [1])	RUNX1 binding intensity (RUNX1 [2])	ETS1 binding intensity (ETS1 [3])	RUNX1 binding intensity (RUNX1 [4])
CTACGACTTCCGTGATGCCTTGCGGTTGCTGTAGCC	524	2700	1380	8450
CGAGCTCGGTGTTCCGCTTTTTGTGGGCCGGGTGGG	467	1080	478	903
TGCAGCTATGGCCGGAAGCCTGTGGGTGTGGGAGGA	4180	726	4580	906
GGCGGCACTAGGCTTCCGCCTCACCGCAGTGGGGTT	362	855	845	1430
TTAGCACATCCTGGGTACACAGACCACAGCCTCCTC	367	972	475	2140
ACCGGCCGAGCCAACTTCCGGCCGCAGAGGCTGCCG	5830	756	7630	1840
AGATCAACTTCCACATCCGGTGGTAACAGGGCCCTA	5380	835	5560	2970
GCAGAAGGATTTCCTGTTTCAGGCAACCACAGCGAC	1630	773	2450	1510
ATGTTAACATCCTGCCATGAAAACCGCAAGAAGGGC	680	19000	3730	26000
AATGATTACCTAACAGGAAAACCACATTGGTCATTT	1150	1180	3100	1130
TGCAATCAGGAAGCCTGCCCCTCTAGAACCACAAAA	540	882	1210	892
GGCCGTTCTTCCGCCTGCAGGGTGGTCAGCGGAGGT	571	712	446	1010
GCTTGTCTTCCGGTTTCGTCGCCGCCGCAGGCGCAC	1730	840	1880	1780
GCGCGGCCAGAGAAAGGATGTGGTATAGCAGAAAGT	1260	865	4380	1040
CCACGTCCACAAAGGAAACCGCGGCCTGCCCGGGGA	512	1080	1390	1590
AGCAACAACAAAGGAAGTGGCGGCCGCAGGGGGAGG	1320	795	2160	909
GCAGCTCTGGCAGGATGCGGTTAAATATGTATCCAC	2010	1920	12700	7800
CCGCTGACATCCGCTTGGCCTGCGGCTTCTTTCTGT	715	1080	1030	2740
